# Test results from PubChem BioAssay (EPA / NIEHS).
# Records with an inconclusive call do not appear. The source made the active and inactive calls. How the source made its calls: active means hit-call score of the fitted dose curve at least 0.9, where 1 is the maximum; inconclusive means response in the unintended direction; inactive means score below 0.9.
# Read-out: Cytochrome P450 2C19 (Homo sapiens) (UniProt P33261)
# Experiment: CLD_CYP2C19_24hr: CellzDirect (CLD) Gene Expression Assay for xenobiotic metabolism (CYP2C19) at 24 hours (AID 2283687)
# Description: CLD_24hr is a cell-based, multiplexed-readout assay that uses hepatocyte, a human liver primary cell, with measurements taken at 24 hours after chemical dosing in a 96-well plate.CLD_CYP2C19_24hr is one of 16 assay component(s) measured or calculated from the CLD_24hr assay. It is designed to make measurements of mRNA induction, a form of inducible reporter, as detected with chemiluminescence signals by Quantitative Nuclease Protection Assay (qNPA) technology.Data from the assay component CLD_CYP2C19_24hr was analyzed at the endpoint, CLD_CYP2C19_24hr, in the positive analysis fitting direction relative to DMSO as the negative control and baseline of activity. Using a type of inducible reporter, gain-of-signal activity can be used to understand changes in the reporter gene as they relate to the gene CYP2C19. Furthermore, this assay endpoint can be referred to as a primary readout. To generalize the intended target to other relatable targets, this assay endpoint is annotated to the cyp intended target family, where subfamily is xenobiotic metabolism.
# Human hepatocyte cultures were treated daily for two consecutive days with fresh dosing solutions containing appropriate concentrations of the 320 ToxCast chemicals (chemical identities were blinded to CellzDirect and other ToxCast collaborators), vehicle control (0.2% DMSO), and positive control inducers as summarized in Table 1. Due to the large number of treatment groups and chemicals examined, the ToxCast chemicals were divided into two groups (spanning two independent cultures of hepatocytes from separate donor preparations (Hu778: ToxCast plates 1 and 2; Hu776: ToxCast plates 3 and 4). Each preparation of human hepatocyte cultures was treated with respective vehicle control, medium only control, set of six positive controls/reference chemicals for the five hepatic receptor pathways, and a subset of eight of the ToxCast chemicals (indoxacarb, pyrithiobac-sodium, norflurazon, cyhalofop-butyl, methomyl, thiram, acetochlor, and propiconazole). These replicate data, coupled with internal replicates designed within the blinded ToxCast chemical library, provided additional data to evaluate interindividual differences between hepatocyte preparations and their potential impact on chemical profiles.Cell morphology and integrity were evaluated using phase-contrast microscopy as an indicator of hepatocyte cell health (Tyson & Green, 1987). Cultures for each treatment group (i.e., media, vehicle [0.2% DMSO], positive control inducers [multiple concentrations], and the ToxCast chemicals [multiple concentrations]) were observed and cell morphology was assessed relative to vehicle control cultures at each harvest time point (0, 6, 24, or 48 h). […] Images were evaluated at the conclusion of the study to assess changes in cell integrity and account for the effects of chemical exposure on uncharacteristic changes in concentration-dependent gene expression profiles. The results from these determinations of apparent cytotoxicity were annotated (yes/no) alongside the corresponding qNPA data for reference.At the conclusion of each treatment period, hepatocyte cultures (96-well) were washed with 1 volume of HBSS, lysed by addition of 25 ul ArrayPlate lysis buffer (HTG, Tucson, AZ), and 70 ul/well of Denaturation Oil, denatured by incubation at 95C for 10 min, and frozen at approximately -70C until analysis by nuclease protection assay (qNPA) (Roberts et al., 2007). For qNPA analysis, cell lysates were thawed at 50C for approximately 30 min, qNPA probes were added, and samples were incubated at 95C for 10 min to begin the detection process by denaturing the target RNA, dissociating the duplexes and secondary structure hybridization. At the conclusion of the hybridization period, S1 nuclease reagent was added to each sample to digest all nonprotected nucleotides at 50C for 60-90 min. […]
# Sequence of Cytochrome P450 2C19 (Homo sapiens) (P33261 whole entry, looked up): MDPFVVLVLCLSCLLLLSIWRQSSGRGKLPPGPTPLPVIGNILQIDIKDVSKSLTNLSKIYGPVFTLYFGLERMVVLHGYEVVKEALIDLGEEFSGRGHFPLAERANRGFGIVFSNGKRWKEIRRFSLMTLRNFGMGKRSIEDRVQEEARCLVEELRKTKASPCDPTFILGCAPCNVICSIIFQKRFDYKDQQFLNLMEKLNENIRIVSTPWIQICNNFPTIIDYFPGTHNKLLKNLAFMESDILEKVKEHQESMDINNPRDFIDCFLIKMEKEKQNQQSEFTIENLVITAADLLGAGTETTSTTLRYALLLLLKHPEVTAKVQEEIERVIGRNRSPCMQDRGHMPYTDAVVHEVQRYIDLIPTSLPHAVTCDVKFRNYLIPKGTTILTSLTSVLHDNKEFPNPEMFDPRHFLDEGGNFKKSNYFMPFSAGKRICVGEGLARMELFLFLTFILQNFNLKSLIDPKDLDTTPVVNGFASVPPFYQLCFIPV
row,SMILES,outcome
1,CCOc1nc(NC)nc(NC(=O)NS(=O)(=O)c2ccccc2C(=O)OC)n1,inactive
2,CCN(CC)C(=O)SCc1ccc(Cl)cc1,inactive
3,COc1cc(OC)nc(NC(=O)NS(=O)(=O)c2cc(NC=O)ccc2C(=O)N(C)C)n1,inactive
4,CCc1ccc(C(=O)NN(C(=O)c2cc(C)cc(C)c2)C(C)(C)C)cc1,inactive
5,CNC(=O)CSP(=S)(OC)OC,inactive
6,[2H]C1([2H])[n+]2ccccc2-c2cccc[n+]2C1([2H])[2H],inactive
7,COP(=O)(OC)OC=C(Cl)Cl,inactive
8,O=[N+]([O-])/N=C1\NCCN1Cc1ccc(Cl)nc1,inactive
9,CC[C@H](C)[C@H]1O[C@]2(C=C[C@@H]1C)C[C@@H]1C[C@@H](C/C=C(\C)[C@@H](O[C@H]3C[C@H](OC)[C@@H](O[C@H]4C[C@H](OC)[C@@H](O)[C@H](C)O4)[C@H](C)O3)[C@@H](C)/C=C/C=C3\CO[C@@H]4[C@H](O)C(C)=C[C@@H](C(=O)O1)[C@]34O)O2 (tested in a mixture with another compound),inactive
10,CCS(=O)(=O)c1cccnc1S(=O)(=O)NC(=O)Nc1nc(OC)cc(OC)n1,inactive
11,Clc1ccccc1-c1nnc(-c2ccccc2Cl)nn1,inactive
12,CC(C)OC(=O)Nc1cccc(Cl)c1,inactive
13,CC(C)(C)C(O)C(Oc1ccc(Cl)cc1)n1cncn1 (centres undefined),inactive
14,O=S(=O)(O)C(F)(F)C(F)(F)C(F)(F)C(F)(F)C(F)(F)C(F)(F)C(F)(F)C(F)(F)F,inactive
15,Cc1cc(C)nc(NC(=O)NS(=O)(=O)c2ccccc2C(=O)OC2COC2)n1,inactive
16,O=S1OCC2C(CO1)C1(Cl)C(Cl)=C(Cl)C2(Cl)C1(Cl)Cl (centres undefined),inactive
17,O=C(O)COc1ccc(Cl)cc1Cl,inactive
18,COC(=O)c1ccccc1S(=O)(=O)NC(=O)Nc1nc(C)nc(OC)n1,inactive
19,CCC(C)(NC(=O)c1cc(Cl)c(C)c(Cl)c1)C(=O)CCl (centres undefined),inactive
20,ClC1C(Cl)C(Cl)C(Cl)C(Cl)C1Cl (centres undefined),inactive
21,O=C(O)CCCOc1ccc(Cl)cc1Cl,inactive
22,Cc1[nH]c(=O)n(C(C)(C)C)c(=O)c1Cl,inactive
23,OCCOc1ccccc1,inactive
24,COC(=O)c1ccccc1CS(=O)(=O)NC(=O)Nc1nc(OC)cc(OC)n1,inactive
25,Oc1ccc(Cl)cc1Cc1ccccc1,inactive
26,CNC(=O)Oc1cccc(N=CN(C)C)c1,inactive
27,COC(=O)c1ccccc1S(=O)(=O)NC(=O)N(C)c1nc(C)nc(OC)n1,inactive
28,CC1(C)C(C=C(Cl)Cl)C1C(=O)OC(C#N)c1ccc(F)c(Oc2ccccc2)c1 (centres undefined),inactive
29,N#CN,inactive
